Data on 14 compounds can be found in PubChem BioAssay.

Assay [1] is described as follows: inhibitors of TNFa-induced NFkB p65 translocation, primary screen, imaging, HUVEC, MLSMR starter and 10KST1 sets (AID 438;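 active = inhibition above 20% together with a positive visual image hit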;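 note: compound added about 3h40 before a 20 min TNFalpha stimulation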;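 for inhibition: signal is the nuclear over cytoplasmic p65 intensity ratio per well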). The settings on record: HUVEC TNFa-induced p65 nuclear translocation; cell count: measured here: nuclei count (cytotoxicity indicator), at 2.08 µM; inhibition: at 2 µM, stronger effect = higher value, 0% TNFa-plus-vehicle, 100% no-TNFa wells.
The nature of assay [2]: reduction of polyQ htt aggregates in cells – imaging, exon1htt(103Q)mCFP cells, high-content imaging, primary screen (AID 483).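 For nuclei count: percent of the per-plate median nuclei count of sample wells.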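 Note: compound exposure lasted 3 days before fixation.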 The settings on record: exon1htt(103Q)mCFP cell line, aggregate imaging, at 2 µM; inhibition of aggregation: stronger effect = higher value; nuclei count: measured here: cell count, toxicity.
Assay [3] is described as follows: endothelial E-selectin expression blockers – imaging, HUVEC, immunofluorescence, MLSMR starter and 10KST1 sets, primary screen (AID 487;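 active = visually confirmed hit in the image check and inhibition above 20%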;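 for inhibition: signal is fraction of cell area covered by stained E-selectin grains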;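 for nuclei count: 100% = median nuclei count of all wells on the same plate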). The settings on record: HUVEC TNFalpha-induced E-selectin immunofluorescence imaging, at 2 µM; inhibition: stronger effect = higher value; nuclei count: measured here: cell number, toxicity.
Assay [4] concerns the target Voltage-gated potassium channel subunit beta-2 (Rattus norvegicus) (UniProt P62483). As to the kind of experiment: inhibitors of rat Kvbeta2 reductase activity – biochemical, NADPH fluorescence, primary screen (AID 622;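 active = fluorescence slope higher than the sample average by over 3 SD, cut at about -0.22 in these data, passing the limit was not always enough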;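 note: slope of raw intensity against log time taken from 70 to 1610 s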). The settings on record: recombinant KvBeta, 4-cyanobenzaldehyde reduction, at 10 µM, stronger effect = higher value.
Assay [5] has the same target. As to the kind of experiment: enhancers of rat Kvbeta2 NADPH turnover – biochemical, NADPH fluorescence, primary screen (AID 623;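 active = NADPH fluorescence slope more negative than the mean of all samples by about 3 SD, 99.7% confidence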;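 note: fluorescence intensity change per second fitted from 20 to 320 s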). The settings on record: Recombinant KvBeta, NADPH fluorescence decrease slope, 10 min; at 10 µM; stronger effect = lower value.
Assay [6] concerns the target Alpha-2C adrenergic receptor (Homo sapiens) (UniProt P18825). As to the kind of experiment: compounds altering alpha2C-coupled GIRK flux – cell-based, HEK293 alpha2C/GIRK1/2, thallium flux, primary screen (AID 624;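 active = fluorescence slope after compound addition differing from the mean of all screened samples at 99.7% confidence, in either direction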;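 note: slope of fluorescence ratio to pre-addition baseline per second over 15 to 24 s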). Particulars: thallium flux BTC fluorescence, at 10 µM, actives lie on both sides.
Assay [7] can be described thus: blockers of RIG-like receptor reporter activation – cell-based, Sendai virus stimulus, luciferase, 10K MLSCN set, TLR/RLR signaling modifier project, primary screen (AID 602276;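 active = inhibition at or above 50% at 10 µM; inactive = inhibition below 50%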;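 note: firefly luciferase from ISG56 promoter only with Renilla not read in this screen; 0% = Sendai virus plus DMSO and 100% = medium plus DMSO without virus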). Particulars: HEK293 RL24 IRF3 luciferase reporter, at 10 µM, stronger effect = higher value.
Assay [8] is described as follows: TLR3 IRF3 reporter activation blockers – cell-based, poly I:C stimulus, luciferase, 10K MLSCN set, primary screen (AID 602277;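 active = inhibition of the reporter signal at or above 50%; inactive = inhibition below 50%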). Particulars: HEK293-TLR3 RL24 IRF3 luciferase reporter, at 10 µM, stronger effect = higher value. For orientation: In a reporter assay the amount or activity of a reporter protein is the signal.

Each structure is given as a SMILES string. Active and inactive are the calls of the source.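 Rule for the calls, unless noted: active = visual image review flags a hit and inhibition of aggregation exceeds 20%; inconclusive = visual hit but inhibition at or below 20%; inactive = no hit on visual image review.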

Chain of Voltage-gated potassium channel subunit beta-2 (Rattus norvegicus) (P62483 whole entry, looked up): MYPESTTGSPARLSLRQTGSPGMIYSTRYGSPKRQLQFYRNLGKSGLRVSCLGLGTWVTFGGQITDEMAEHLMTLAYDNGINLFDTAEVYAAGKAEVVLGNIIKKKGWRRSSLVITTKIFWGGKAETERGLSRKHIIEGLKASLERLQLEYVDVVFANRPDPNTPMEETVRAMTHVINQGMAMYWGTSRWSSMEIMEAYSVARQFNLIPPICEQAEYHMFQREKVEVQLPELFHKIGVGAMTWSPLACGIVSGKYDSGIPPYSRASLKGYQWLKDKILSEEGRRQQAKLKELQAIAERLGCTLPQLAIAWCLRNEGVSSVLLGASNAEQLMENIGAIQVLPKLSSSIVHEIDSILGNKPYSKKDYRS
Chain of Alpha-2C adrenergic receptor (Homo sapiens) (P18825 whole entry, looked up): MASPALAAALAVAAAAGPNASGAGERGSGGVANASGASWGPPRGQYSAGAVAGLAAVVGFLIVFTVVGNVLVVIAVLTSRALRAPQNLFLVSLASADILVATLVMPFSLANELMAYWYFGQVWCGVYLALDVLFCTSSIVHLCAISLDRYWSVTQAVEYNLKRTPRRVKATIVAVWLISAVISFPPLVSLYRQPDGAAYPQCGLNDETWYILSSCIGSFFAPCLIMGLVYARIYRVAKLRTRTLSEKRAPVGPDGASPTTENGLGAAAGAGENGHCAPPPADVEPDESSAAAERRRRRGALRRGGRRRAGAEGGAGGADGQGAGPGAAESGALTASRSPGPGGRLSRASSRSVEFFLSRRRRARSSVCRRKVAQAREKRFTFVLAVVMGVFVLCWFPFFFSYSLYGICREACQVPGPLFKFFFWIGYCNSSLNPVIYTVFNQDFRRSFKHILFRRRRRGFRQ

As usually defined, the inhibition is the change of the read-out against control, counted positive when it falls. As to `Cc1cc(C)nc(SCC(=O)Nc2ncc3c(n2)CCCC3=O)n1`, in assay [1], the cell count was 188. The inhibition in assay [1] was -8.6% (inactive); in assay [3] it was -9.1% (inactive); in assay [7], 6.63% (inactive); in assay [8], 11.4% (inactive). Besides, the inhibition of aggregation in assay [2] is 10.1% (inactive). In addition, the nuclei count in assay [2] came out at 98.6%; in assay [3] it was 85.2%. Moreover, the fluorescence slope in assay [4] was -0.622 (inactive). In assay [5], the NADPH fluorescence slope was -1.1e-05 (inactive). Also, in assay [6], the slope was 0.00766 (inactive).
As for `COc1ccc(CNC(=O)c2cnc3n(c2=O)CCS3)cc1`, the cell count in assay [1] worked out at 591. The inhibition in assay [1] was -6.4% (inactive); in assay [3], 15.6% (inactive); in assay [7], 10.9% (inactive); in assay [8], 29.1% (inactive). Further, the inhibition of aggregation in assay [2] was 15.6% (inactive). The results for the nuclei count in assay [2] and in assay [3] were 97.2% and 95.7%, respectively. Moreover, in assay [4], the fluorescence slope is -0.369 (inactive). The NADPH fluorescence slope in assay [5] is 4e-05 (inactive). The slope in assay [6] is 0.00542 (inactive).
For `Cc1ccc(-c2nc(CS(=O)CC(=O)NCCN(CC(C)C)CC(C)C)c(C)o2)cc1` (centres undefined), the cell count in assay [1] was 716. For the same compound, the inhibition was -7.2% (inactive) in assay [1], -18% (inactive) in assay [3], 21.1% (inactive) in assay [7] and 30.9% (inactive) in assay [8]. Further, the inhibition of aggregation in assay [2] is 21.6% (inactive). The nuclei count in assay [2] turned out to be 134%; in assay [3] it was 112%. Also, the fluorescence slope in assay [4] is -0.538 (inactive). The NADPH fluorescence slope in assay [5] is -2.2e-05 (inactive). Further, the slope in assay [6] is 0.00425 (inactive).
For the compound `C=CCSC1=C(C#N)C(c2ccccc2OCC)CC(=O)N1` (centres undefined), in assay [1], the cell count is 328. Moreover, the inhibition in assay [1] was -4.1% (inactive); in assay [3], 12.5% (inactive); in assay [7], 6.62% (inactive); in assay [8], 24.6% (inactive). Also, in assay [2], the inhibition of aggregation is 12.8% (inactive). Moreover, the results for the nuclei count in assay [2] and in assay [3] were 99% and 105%, respectively. In assay [4], the fluorescence slope was -0.306 (inactive). In assay [5], the NADPH fluorescence slope is 1.7e-05 (inactive). Besides, the slope in assay [6] was 0.00314 (inactive).
With `COc1ccc(-n2c(Cc3cccn3C)nnc2SCC(=O)Nc2cccc(OC)c2)cc1`, the cell count in assay [1] came to 545. For the same compound, the inhibition was 0.5% (inactive) in assay [1], -28.8% (inactive) in assay [3], -1.72% (inactive) in assay [7] and 5.53% (inactive) in assay [8]. Further, the inhibition of aggregation in assay [2] was 5.4% (inactive). Also, the results for the nuclei count in assay [2] and in assay [3] were 93.7% and 90.2%, respectively. Moreover, in assay [4], the fluorescence slope is -0.632 (inactive). Further, the NADPH fluorescence slope in assay [5] is 2.3e-05 (inactive). In addition, in assay [6], the slope was 0.00546 (inactive).
As to `FC(F)(F)c1cccc(N2CCN(Cc3cccnc3)CC2)c1`, the cell count in assay [1] turned out to be 447. The inhibition is -3.8% (inactive) in assay [1], -57.5% (inactive) in assay [3], 17.4% (inactive) in assay [7] and 12.1% (inactive) in assay [8]. For the same compound, in assay [2], the inhibition of aggregation was -15.1% (inactive). Also, the nuclei count in assay [2] was 109%; in assay [3] it was 127%. For the same compound, the fluorescence slope in assay [4] is -0.505 (inactive). The NADPH fluorescence slope in assay [5] was -6.8e-05 (inactive). The slope in assay [6] was 0.00521 (inactive).
Take `COc1ccc(CN2C(=O)[C@@H]3C(c4ccc(F)cc4)=NO[C@@H]3C2=O)cc1`: the cell count in assay [1] came out at 338. Further, the inhibition in assay [1] is -10.5% (inactive); in assay [3], -34.5% (inactive); in assay [7], 13.4% (inactive); in assay [8] it was 23.3% (inactive). Besides, the inhibition of aggregation in assay [2] is -8.2% (inactive). The results for the nuclei count in assay [2] and in assay [3] were 87.7% and 113%, respectively. For the same compound, the fluorescence slope in assay [4] is -0.302 (inactive). In assay [5], the NADPH fluorescence slope was -5.3e-05 (inactive). For the same compound, in assay [6], the slope is 0.00504 (inactive).
For `CCS(=O)(=O)N1CCCC(C(=O)NCc2cccc(OC)c2)C1` (centres undefined), in assay [1], the cell count was found to be 722. In addition, the inhibition in assay [1] is -5.5% (inactive); in assay [3] it was -66.4% (inactive); in assay [7], -3.96% (inactive); in assay [8], 3.19% (inactive). Besides, the inhibition of aggregation in assay [2] was -59.8% (inactive). For the same compound, the nuclei count in assay [2] was found to be 105%; in assay [3], 116%. Besides, the fluorescence slope in assay [4] is -0.617 (inactive). Also, the NADPH fluorescence slope in assay [5] is -1.9e-05 (inactive). The slope in assay [6] is 0.00403 (inactive).
As to `Cn1c(=O)c2c(nc(CN3CCOCC3)n2CC(O)CO)n(C)c1=O` (centres undefined), the cell count in assay [1] was determined as 474. The inhibition in assay [1] was 44.4% (active); in assay [3], 10.6% (inactive); in assay [7] it was 14.2% (inactive); in assay [8], 23.9% (inactive). Besides, the inhibition of aggregation in assay [2] was 19.2% (inactive). Moreover, the nuclei count in assay [2] amounted to 103%; in assay [3], 110%. In addition, in assay [4], the fluorescence slope is -0.427 (inactive). Also, the NADPH fluorescence slope in assay [5] was -2.2e-05 (inactive). The slope in assay [6] was 0.00587 (inactive).
Regarding `CCOC(=O)c1oc2ccccc2c1NC(=O)COC`, the cell count in assay [1] stood at 602. Further, the inhibition in assay [1] is -1.8% (inactive); in assay [3], 66.5% (inactive); in assay [7], -14.3% (inactive); in assay [8] it was 4.92% (inactive). Besides, the inhibition of aggregation in assay [2] is 15.5% (inactive). Also, the figures for the nuclei count in assay [2] and in assay [3] were 92.3% and 59.1%, respectively. In assay [4], the fluorescence slope was -0.486 (inactive). Also, the NADPH fluorescence slope in assay [5] was -1.7e-05 (inactive). For the same compound, the slope in assay [6] was 0.00552 (inactive).
With `CC(=O)c1cccc(NC(=O)CCOc2ccccc2)c1`, the cell count in assay [1] came to 580. Besides, the inhibition in assay [1] is 7.4% (inactive); in assay [3], 1.3% (inactive); in assay [7], -37.6% (inactive); in assay [8], -83.6% (inactive). The inhibition of aggregation in assay [2] was 6% (inactive). For the same compound, the nuclei count in assay [2] was determined as 101%; in assay [3] it was 119%. The fluorescence slope in assay [4] was -0.428 (inactive). Besides, the NADPH fluorescence slope in assay [5] is 4.3e-05 (inactive). For the same compound, in assay [6], the slope was 0.00322 (inactive).
Regarding `O=C(Nn1c(C2CC2)nc2ccccc2c1=O)c1ccco1`, the cell count in assay [1] is 579. For the same compound, the inhibition is -12.1% (inactive) in assay [1], -38.3% (inactive) in assay [3], 9.09% (inactive) in assay [7] and 23.5% (inactive) in assay [8]. Moreover, the inhibition of aggregation in assay [2] was 9.9% (inactive). The nuclei count amounted to 95.2% in assay [2] and 116% in assay [3]. Further, the fluorescence slope in assay [4] was -0.48 (inactive). Further, the NADPH fluorescence slope in assay [5] is 6.6e-05 (inactive). In assay [6], the slope is 0.00689 (inactive).
Consider `Cc1cccc(OCCNC(=O)c2ncn[nH]2)c1`, for which the cell count in assay [1] worked out at 228. Also, the inhibition was 4.2% (inactive) in assay [1], -263% (inactive) in assay [3], 5.98% (inactive) in assay [7] and 32.3% (inactive) in assay [8]. Further, the inhibition of aggregation in assay [2] was 1.8% (inactive). The nuclei count was 100% in assay [2] and 144% in assay [3]. In addition, in assay [4], the fluorescence slope was -0.443 (inactive). Also, in assay [5], the NADPH fluorescence slope was -1.6e-05 (inactive). For the same compound, in assay [6], the slope is 0.00209 (inactive).
In the case of `O=C(C1CCN(c2nnc(-n3cccc3)s2)CC1)N1CCOCC1`, the cell count in assay [1] worked out at 661. In addition, the inhibition in assay [1] was -2.9% (inactive); in assay [3], -50.3% (inactive); in assay [7] it was 7.65% (inactive); in assay [8] it was 18% (inactive). The inhibition of aggregation in assay [2] is 6.4% (inactive). The nuclei count stood at 123% in assay [2] and 102% in assay [3]. Also, the fluorescence slope in assay [4] was -0.418 (inactive). In assay [5], the NADPH fluorescence slope is -4.1e-05 (inactive). In addition, in assay [6], the slope is 0.00592 (inactive).
